What all share (assay): log2 ratio of Biotin-Ahx-Ub-VS probe labelling (fragment/DMSO); higher = less target engagement (more negative = stronger competition), active = hit call of the paper (q ≤ 0.05, log2 ratio ≤ -1)
Holding throughout (details): compound concentration: 200 uM; treatment time: 3 h

Compound in assay [1]: CC(C)CN(C1CC1)C(=O)CCl
Summed up: (§1)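 Fragment (200 µM) or vehicle was incubated for 3 h with triplicate HEK293T lysate samples of 495 µg, which were then treated with Biotin-Ahx-Ub-VS at 0.5 µM final for 1 h. Labelled DUBs were enriched on NeutrAvidin, digested with LysC and trypsin, and analysed by diaPASEF LC-MS/MS. Values are average log2 fragment/vehicle ratios from an unpaired t-test on global-median-normalised Spectronaut label-free quantities, using proteins with ≥2 unique peptides.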

Compound in assay [2]: CC(NC(=O)CCl)c1cccs1
Summed up: as §1

Compound in assay [3]: CC1CCCCC1NC(=O)CCl
Summed up: as §1

Compound in assay [4]: CC1CCCCN1C(=O)CCl
Summed up: as §1

Compound in assay [5]: CC1CN(CC(C)O1)C(=O)CCl
In a few lines: as §1

Compound in assay [6]: CN(C1CCCCC1)C(=O)CCl
In a few lines:
as §1

Compound in assay [7]: Cc1cc(NC(=O)CCl)no1
In a few lines: as §1

Compound in assay [8]: Cc1cccc(NC(=O)CCl)c1
Summed up: as §1

Compound in assay [9]: Cc1nc(NC(=O)CCl)sc1C
In a few lines:
as §1

Compound in assay [10]: Cc1nnc(NC(=O)CCl)s1
In a few lines:
as §1

Compound in assay [11]: Cl.Cc1ncsc1CNC(=O)CCl
Summed up: as §1

Compound in assay [12]: ClCC(=O)N1CCCCCCC1
In a few lines: as §1

Compound in assay [13]: ClCC(=O)NC1(CCCC1)C#N
In a few lines: as §1

Compound in assay [14]: ClCC(=O)NCC1CCC1
Summed up: as §1

Compound in assay [15]: ClCC(=O)NCC1CCCO1
Summed up:
as §1

Compound in assay [16]: ClCC(=O)NCc1ccco1
Summed up: as §1

Compound in assay [17]: ClCC(=O)Nc1cccc(Cl)c1
Summed up:
as §1

Compound in assay [18]: ClCC(=O)NC(C1CC1)C1CC1
Summed up: as §1

Unmarked numbers belong to inactive results.

Sequence of UniProt Q53GS9 (Q53GS9 whole entry): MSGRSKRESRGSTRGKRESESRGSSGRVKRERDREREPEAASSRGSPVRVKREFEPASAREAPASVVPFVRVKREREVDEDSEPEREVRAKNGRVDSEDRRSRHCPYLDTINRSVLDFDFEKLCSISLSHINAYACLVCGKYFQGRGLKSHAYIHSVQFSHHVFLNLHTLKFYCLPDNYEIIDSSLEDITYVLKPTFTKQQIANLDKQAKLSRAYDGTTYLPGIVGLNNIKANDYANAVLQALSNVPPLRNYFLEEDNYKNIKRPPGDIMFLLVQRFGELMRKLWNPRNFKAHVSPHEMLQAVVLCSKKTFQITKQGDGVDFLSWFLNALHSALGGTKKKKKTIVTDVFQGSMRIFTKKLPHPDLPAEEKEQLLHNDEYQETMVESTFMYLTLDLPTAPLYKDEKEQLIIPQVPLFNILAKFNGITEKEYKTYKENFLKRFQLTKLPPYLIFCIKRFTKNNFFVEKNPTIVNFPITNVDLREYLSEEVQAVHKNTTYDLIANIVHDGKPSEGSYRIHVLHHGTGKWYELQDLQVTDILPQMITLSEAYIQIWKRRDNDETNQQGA
Sequence of UniProt P51665 (P51665 whole entry): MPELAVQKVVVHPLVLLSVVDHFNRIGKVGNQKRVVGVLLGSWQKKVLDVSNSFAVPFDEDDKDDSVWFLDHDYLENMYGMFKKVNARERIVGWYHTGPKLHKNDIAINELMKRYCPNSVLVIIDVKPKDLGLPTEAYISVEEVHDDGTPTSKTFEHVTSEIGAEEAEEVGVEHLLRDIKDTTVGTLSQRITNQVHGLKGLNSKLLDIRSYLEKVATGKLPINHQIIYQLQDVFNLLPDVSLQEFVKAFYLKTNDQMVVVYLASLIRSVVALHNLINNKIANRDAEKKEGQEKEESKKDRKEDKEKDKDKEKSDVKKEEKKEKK
Sequence of UniProt Q86UV5 (Q86UV5 whole entry): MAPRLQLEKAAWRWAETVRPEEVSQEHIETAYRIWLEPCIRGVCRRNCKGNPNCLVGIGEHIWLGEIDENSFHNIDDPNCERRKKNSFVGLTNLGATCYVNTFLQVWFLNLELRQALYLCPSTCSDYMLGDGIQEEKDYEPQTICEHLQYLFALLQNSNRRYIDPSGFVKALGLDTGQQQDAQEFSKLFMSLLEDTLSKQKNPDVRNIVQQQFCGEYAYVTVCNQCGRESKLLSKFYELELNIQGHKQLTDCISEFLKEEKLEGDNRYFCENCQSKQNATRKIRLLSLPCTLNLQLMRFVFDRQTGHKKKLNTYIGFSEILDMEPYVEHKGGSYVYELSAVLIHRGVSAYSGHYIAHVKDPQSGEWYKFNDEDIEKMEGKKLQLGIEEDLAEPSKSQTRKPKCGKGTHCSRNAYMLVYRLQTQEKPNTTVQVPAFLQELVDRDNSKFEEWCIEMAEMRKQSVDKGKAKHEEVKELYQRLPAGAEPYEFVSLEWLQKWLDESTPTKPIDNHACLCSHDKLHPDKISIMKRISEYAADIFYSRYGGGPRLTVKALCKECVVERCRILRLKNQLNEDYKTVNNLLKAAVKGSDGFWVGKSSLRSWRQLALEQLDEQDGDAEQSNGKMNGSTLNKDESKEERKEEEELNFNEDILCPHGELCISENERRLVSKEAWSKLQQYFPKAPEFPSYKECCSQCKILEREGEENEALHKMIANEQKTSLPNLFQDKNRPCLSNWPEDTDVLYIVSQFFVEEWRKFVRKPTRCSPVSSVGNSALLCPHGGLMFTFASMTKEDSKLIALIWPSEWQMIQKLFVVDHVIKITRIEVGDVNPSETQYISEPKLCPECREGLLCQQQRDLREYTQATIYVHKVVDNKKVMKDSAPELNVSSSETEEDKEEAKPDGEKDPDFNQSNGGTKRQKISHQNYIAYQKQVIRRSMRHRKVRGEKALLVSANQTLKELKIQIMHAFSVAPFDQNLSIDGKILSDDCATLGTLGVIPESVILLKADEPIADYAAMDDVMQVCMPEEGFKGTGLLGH
Sequence of UniProt Q96G74 (Q96G74 whole entry): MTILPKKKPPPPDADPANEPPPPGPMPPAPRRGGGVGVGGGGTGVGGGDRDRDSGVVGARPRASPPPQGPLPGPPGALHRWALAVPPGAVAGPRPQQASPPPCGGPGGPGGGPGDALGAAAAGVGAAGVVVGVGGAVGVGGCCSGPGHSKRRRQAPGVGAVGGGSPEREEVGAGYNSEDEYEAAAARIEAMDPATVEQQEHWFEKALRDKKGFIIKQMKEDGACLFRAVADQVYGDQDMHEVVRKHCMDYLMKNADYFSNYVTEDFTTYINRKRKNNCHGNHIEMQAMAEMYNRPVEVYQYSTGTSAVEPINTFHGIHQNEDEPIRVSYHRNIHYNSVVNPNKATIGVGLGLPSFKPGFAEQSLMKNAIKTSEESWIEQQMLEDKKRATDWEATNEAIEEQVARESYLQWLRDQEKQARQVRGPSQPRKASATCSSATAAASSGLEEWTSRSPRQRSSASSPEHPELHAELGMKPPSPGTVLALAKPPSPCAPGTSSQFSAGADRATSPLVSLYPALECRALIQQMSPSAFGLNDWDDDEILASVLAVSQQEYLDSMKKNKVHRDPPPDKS
Sequence of UniProt Q9UPU5 (Q9UPU5 whole entry): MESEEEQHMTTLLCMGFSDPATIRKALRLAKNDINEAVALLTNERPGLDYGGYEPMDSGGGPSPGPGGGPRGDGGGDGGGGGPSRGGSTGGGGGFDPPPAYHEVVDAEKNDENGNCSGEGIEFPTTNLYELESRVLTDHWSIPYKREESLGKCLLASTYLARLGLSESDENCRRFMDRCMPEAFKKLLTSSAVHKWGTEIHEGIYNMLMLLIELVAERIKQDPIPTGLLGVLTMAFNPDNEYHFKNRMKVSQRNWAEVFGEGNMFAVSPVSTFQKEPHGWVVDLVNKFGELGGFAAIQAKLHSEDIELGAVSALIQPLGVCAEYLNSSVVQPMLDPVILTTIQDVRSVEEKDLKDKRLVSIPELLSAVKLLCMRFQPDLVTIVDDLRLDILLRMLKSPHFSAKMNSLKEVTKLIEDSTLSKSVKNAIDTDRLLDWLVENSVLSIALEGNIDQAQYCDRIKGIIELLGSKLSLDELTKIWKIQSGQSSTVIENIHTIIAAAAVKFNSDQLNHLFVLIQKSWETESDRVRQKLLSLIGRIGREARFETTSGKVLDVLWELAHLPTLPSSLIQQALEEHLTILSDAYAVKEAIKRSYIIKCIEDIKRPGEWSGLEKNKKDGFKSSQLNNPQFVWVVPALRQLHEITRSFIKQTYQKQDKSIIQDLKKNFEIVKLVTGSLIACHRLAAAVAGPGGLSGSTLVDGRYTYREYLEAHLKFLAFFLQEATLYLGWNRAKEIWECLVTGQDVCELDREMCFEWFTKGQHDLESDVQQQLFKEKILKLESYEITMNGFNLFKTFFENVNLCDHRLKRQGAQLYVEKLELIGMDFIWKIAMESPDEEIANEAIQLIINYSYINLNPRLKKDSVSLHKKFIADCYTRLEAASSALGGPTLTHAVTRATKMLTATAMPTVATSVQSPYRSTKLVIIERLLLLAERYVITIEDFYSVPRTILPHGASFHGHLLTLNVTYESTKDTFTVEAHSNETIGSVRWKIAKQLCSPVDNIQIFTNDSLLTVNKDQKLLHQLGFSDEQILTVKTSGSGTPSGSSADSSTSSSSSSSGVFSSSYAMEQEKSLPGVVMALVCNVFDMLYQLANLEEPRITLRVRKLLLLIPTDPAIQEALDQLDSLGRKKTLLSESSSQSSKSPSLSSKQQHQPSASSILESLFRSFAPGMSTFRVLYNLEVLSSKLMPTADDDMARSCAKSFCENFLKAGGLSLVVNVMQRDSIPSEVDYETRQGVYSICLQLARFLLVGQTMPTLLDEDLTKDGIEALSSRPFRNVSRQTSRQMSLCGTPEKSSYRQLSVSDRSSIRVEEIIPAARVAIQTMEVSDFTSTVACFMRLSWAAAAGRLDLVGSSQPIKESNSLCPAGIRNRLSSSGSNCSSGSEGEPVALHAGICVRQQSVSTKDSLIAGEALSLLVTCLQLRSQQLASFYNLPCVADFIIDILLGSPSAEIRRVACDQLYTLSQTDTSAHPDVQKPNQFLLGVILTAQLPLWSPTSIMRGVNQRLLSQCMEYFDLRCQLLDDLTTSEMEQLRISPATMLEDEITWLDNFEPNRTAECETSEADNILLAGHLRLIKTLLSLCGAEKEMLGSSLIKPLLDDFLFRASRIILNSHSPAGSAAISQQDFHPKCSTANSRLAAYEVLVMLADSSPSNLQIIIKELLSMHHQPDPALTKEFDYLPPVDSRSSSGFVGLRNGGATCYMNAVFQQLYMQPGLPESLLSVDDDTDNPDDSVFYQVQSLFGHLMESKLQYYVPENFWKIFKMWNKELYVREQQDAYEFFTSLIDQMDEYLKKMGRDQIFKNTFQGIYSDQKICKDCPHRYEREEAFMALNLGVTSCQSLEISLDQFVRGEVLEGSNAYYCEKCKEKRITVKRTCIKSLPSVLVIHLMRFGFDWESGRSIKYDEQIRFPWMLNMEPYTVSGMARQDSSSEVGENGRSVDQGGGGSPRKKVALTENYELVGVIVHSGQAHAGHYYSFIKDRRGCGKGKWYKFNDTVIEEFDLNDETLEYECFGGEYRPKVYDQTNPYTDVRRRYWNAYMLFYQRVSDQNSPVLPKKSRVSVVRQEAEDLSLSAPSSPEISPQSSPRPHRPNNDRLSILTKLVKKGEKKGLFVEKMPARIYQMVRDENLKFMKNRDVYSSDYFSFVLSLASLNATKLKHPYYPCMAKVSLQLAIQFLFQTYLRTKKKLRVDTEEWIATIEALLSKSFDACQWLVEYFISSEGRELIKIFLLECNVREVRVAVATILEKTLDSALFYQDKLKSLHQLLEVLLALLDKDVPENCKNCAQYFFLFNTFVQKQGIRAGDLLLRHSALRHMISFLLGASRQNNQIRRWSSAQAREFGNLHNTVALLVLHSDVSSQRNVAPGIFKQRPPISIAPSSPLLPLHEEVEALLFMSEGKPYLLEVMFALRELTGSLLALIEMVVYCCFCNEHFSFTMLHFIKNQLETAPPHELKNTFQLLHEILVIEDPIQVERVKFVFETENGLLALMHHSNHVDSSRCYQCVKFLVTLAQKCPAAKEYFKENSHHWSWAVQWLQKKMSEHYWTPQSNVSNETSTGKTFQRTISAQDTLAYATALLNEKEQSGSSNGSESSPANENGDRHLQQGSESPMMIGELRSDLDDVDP

With USP39 (UniProt Q53GS9), the “log2 ratio of Biotin-Ahx-Ub-VS probe labelling” value (“log2 ratio” below) is -0.169 in assay [1]; -0.144 in [2]; -0.231 in assay [3]; -0.11 in [4]; -0.122 in assay [5]; 0.248 in assay [6]. The “log2 ratio” value was -0.329 in [7]; -0.224 in assay [8]; 0.121 in [9]; -0.07 in assay [10]; 0.28 in assay [11]; 0.0652 in assay [12]. Besides, the “log2 ratio” value is -0.079 in assay [13]; -0.0869 in assay [14]; -0.101 in assay [15]; -0.0526 in assay [16]; 0.19 in assay [17].

For the target PSMD7 (UniProt P51665), the “log2 ratio” value in assay [1] was -0.0028; in assay [2], -0.0716; in [3], 0.132; in assay [4], -0.25; in assay [5], -0.394; in assay [6] it was -0.133. In addition, the “log2 ratio” value in assay [7] is -0.0871; in [8], -0.0249; in assay [9], 0.0653; in [10], -0.0837; in assay [11], -0.291; in assay [12], -0.184. Besides, the “log2 ratio” value in [18] was -0.0309; in assay [13] it was -0.279; in [14], -0.286; in assay [15] it was 0.0364; in assay [16], -0.47; in [17], -0.124.

Regarding USP48 (UniProt Q86UV5), the “log2 ratio” value in assay [1] was -0.00536; in assay [2], -0.0207; in assay [3] it was -0.24; in [4] it was -0.338; in assay [5] it was -0.249; in assay [6] it was -0.456. The “log2 ratio” value is -0.25 in assay [7]; -0.217 in assay [8]; -0.179 in assay [9]; -0.251 in [10]; 0.0264 in assay [11]; -0.519 in assay [12]. Moreover, the “log2 ratio” value in assay [13] is -0.56; in assay [14] it was -0.21; in assay [15], -0.0126; in [16], -0.405; in [17], -0.545.

Take OTUD5 (UniProt Q96G74): the “log2 ratio” value in [1] was -0.09; in assay [2], 0.0244; in [3] it was -0.556; in assay [4] it was -0.67; in assay [5], -0.615; in [6], -0.0917. The “log2 ratio” value was -0.331 in assay [7]; -0.13 in [8]; -0.315 in assay [9]; -0.685 in assay [10]; -0.104 in assay [11]; -0.27 in assay [12]. For the same target, the “log2 ratio” value is -0.519 in assay [13]; -0.238 in assay [14]; -0.0992 in assay [15]; -0.442 in assay [16]; -0.995 in assay [17].

Consider USP24 (UniProt Q9UPU5), for which the “log2 ratio” value in assay [1] is -0.191; in assay [2] it was -0.0286; in assay [3], -0.426; in assay [4], -0.579; in assay [5], -0.301; in assay [6], -0.575. The “log2 ratio” value in assay [7] is -0.201; in assay [8], -0.537; in [9], -0.319; in assay [10] it was -0.639; in assay [11], -0.322; in [12] it was -0.475. Besides, the “log2 ratio” value in assay [13] is -0.116; in assay [14], 0.00205; in assay [15], 0.122; in assay [16], -0.238; in [17] it was -1.4 (active).

(Values after the supplement of paper PMC11732987, “Enantioselective OTUD7B fragment discovery through chemoproteomics screening and high-throughput optimisation” (Communications Chemistry, 2025).)
